According to PubChem BioAssay (NCI):
Compounds without any hit were thinned out: in the full panel of roughly 79,000, 15% have a hit. A number with no mark means an inactive call. Activity calls are given as the source filed them. Cut-off read from the data, not from the text of the source: active = growth inhibition above about 70%; inactive = the rest. Where a SMILES comes first, the peptide text is derived from it. [ ]: non-standard residue; d: D form. ξ: configuration not given here. ξD = NC(CC(=O)O)C(=O)O

Assay: NCI Yeast Anticancer Drug Screen. Data for the rad50 strain (AID 155);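 note: 0% = growth of vehicle-only cultures of the same strain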
Conditions: S. cerevisiae rad50 strain growth inhibition; at 50.0 µM (retest, dose inferred, filed as 5.0); hits give high values
Procedure, shortened: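 Vehicle-treated cultures provide the reference for the growth inhibition reported for compound-exposed, repair-deficient yeast.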

Row | SMILES | growth inhibition
1 | COC(=O)c1nc(=S)[nH]c(C(=O)OC)c1C(=O)c1ccc(Cl)c(Cl)c1 | 98% (active)
2 | NC(=Nc1nc(-c2ccccn2)cc2ccccc12)c1ccccn1 | 70% (active)
3 | Cc1nc(Sc2nc3ccc([N+](=O)[O-])cc3s2)sc1C | 86% (active)
4 | NC(=S)Nc1ccc2c(c1)Cc1ccccc1-2 | 29%
5 | CN(C)CCN(C)CC(C)(C)C(=O)/C=C/c1ccc(Cl)c(Cl)c1 | 99% (active)
6 | CCCCCCCCCCCCCCCc1ccc(C(=O)C[n+]2ccccc2)cc1 | 96% (active)
7 | O=C(CCl)N(c1ccccc1)c1ccccc1 | 59%
8 | CCOC(=O)C1=C(C(=O)c2ccccc2)C(c2cccc([N+](=O)[O-])c2)C(C(=O)c2ccccc2)=C(C(=O)OCC)N1 | 60%
9 | CCN1CCCC(Nc2cc(C)nc(/N=C(/N)Nc3ccc(Cl)c(Cl)c3)n2)C1 (centres undefined) | 96% (active)
10 | CCc1cnc2ccccc2c1/C=C/c1ccc(N(C)C)cc1 | 96% (active)
11 | O=[N+]([O-])c1ccc2c(c1)Cc1ccccc1-2 | -11%
12 | Fc1ccc(NCCS)cc1 | 90% (active)
13 | CCCCC(C=O)(C=C=C(C)C)CC (centres undefined) | 28%
14 | CN(C)c1ccc(/C=C/c2cc[n+](C)c(/C=C/c3ccc(N(C)C)cc3)c2)cc1 | 96% (active)
15 | COc1cc([C@@H]2c3cc4c(cc3[C@H](OC3OC5COC(c6ccccc6)OC5C(O)C3O)[C@H]3COC(=O)[C@H]23)OCO4)cc(OC)c1OC (some centres undefined) | 91% (active)
16 | OC(c1cc(-c2ccc(Cl)cc2)nc2c(Cl)cccc12)C1CCCCN1 (centres undefined) | 93% (active)
17 | CSc1nc(C)c(C(=O)CCN2CCN(c3ccccn3)CC2)s1 | 99% (active)
18 | Cc1cc(C(=O)c2ccc(Cl)cc2)ccc1O | 4%
19 | O=C(c1ccccc1)C(Br)C(Br)c1ccccc1 (centres undefined) | 96% (active)
20 | CCCCCCN(CCCCCC)CCCNc1nccc2ccccc12 | 62%

Row | SMILES | growth inhibition
21 | CCCCCCCCCCCC[S+](C)CC(=O)[O-] (centres undefined) | 74% (active)
22 | COC(=O)C(=[N+]=[N-])C(=O)c1ccc([N+](=O)[O-])o1 | 98% (active)
23 | Cc1c(O)ccc(SC#N)c1C | 82% (active)
24 | Oc1c(Cl)cc(Cl)cc1C(c1cc(Cl)cc(Cl)c1O)C(Cl)(Cl)Cl | 99% (active)
25 | CCCCCCCCCCCCNCCCc1ccccc1 | 98% (active)
26 | Nc1ccc(C(=O)/C=C/c2ccccc2)cc1 | 57%
27 | NCC(=O)NC(CC(=O)O)C(=O)O (centres undefined) (H-Gly-[ξD]-OH) | 10%
28 | CN(C)c1ccc(C(=C2C=CC(=[N+](C)C)C=C2)c2ccc(N(C)C)cc2)cc1 | 90% (active)
29 | O=C1c2ccccc2Cc2cccc(Cl)c21 | 72% (active)
30 | O=C/C=C/c1ccc([N+](=O)[O-])cc1 | 98% (active)
31 | O=C1c2ccccc2C(=O)c2c(O)c(Cl)cc(O)c21 | 20%
32 | CN1CSC(=S)N(Cc2ccccc2)C1 | 78% (active)
33 | CC(O)C(O)C(O)C(O)C(O)C(=O)NNc1ccccc1 (centres undefined) | 75% (active)
34 | Cn1c(COC(=O)NC2CCCCC2)c(COC(=O)NC2CCCCC2)c2ccc3cc(Cl)c(Cl)cc3c21 | 31%
35 | NC(=S)N/N=C\c1nccc2c(N)cccc12 | 87% (active)
36 | Oc1cc(Cl)ccc1Cc1ccc(Cl)cc1O | 100% (active)
37 | CCCCCCCCCCCC(=O)OC(C)C(=O)NCCCC (centres undefined) | 21%
38 | CCC(=O)c1cc([N+](=O)[O-])c(Br)s1 | 99% (active)
39 | OC(Cc1cc(CC(O)(C(F)(F)F)C(F)(F)F)nc(CC(O)(C(F)(F)F)C(F)(F)F)c1)(C(F)(F)F)C(F)(F)F | 99% (active)
